# Laboratory results taken from PubChem BioAssay (NCATS).
# Values without a mark were called inactive. Inconclusive results are not listed. A call without a number means that no potency is given here. Calls of active or inactive are those of the source. Calls follow the shape of the dose curve; as a rule, active = well fitted curve in the direction sought with a large enough effect; inconclusive = small, poorly fitted or top-dose-only effect, or another doubt; inactive = no such curve, though single readings can be large; an effect the other way counts as inactive or inconclusive. *1 amine or outer side, *2 acyl side, *3 side chain or, on linkers, in order; H or OH if unused. Where a SMILES comes first, the peptide text is derived from it. Bridges are numbered along the chain shown (N, C = ends). X6 = O=C(CCC[*:2])[*:1]
# Columns and labels:
# [1] = molecular target: Phospholipid hydroperoxide glutathione peroxidase GPX4 (Homo sapiens) (UniProt P36969); assay: Primary qHTS Assay for Inhibitors of Recombinant Selenoprotein Glutathione Peroxidase 4 (GPX4) (AID 1845192); also: nearly all actives have a fitted effect of over 65% in size; as to activity change, negative = inhibition: series mostly up to about 50 µM
# Chain of Phospholipid hydroperoxide glutathione peroxidase GPX4 (Homo sapiens) (P36969 whole entry, looked up): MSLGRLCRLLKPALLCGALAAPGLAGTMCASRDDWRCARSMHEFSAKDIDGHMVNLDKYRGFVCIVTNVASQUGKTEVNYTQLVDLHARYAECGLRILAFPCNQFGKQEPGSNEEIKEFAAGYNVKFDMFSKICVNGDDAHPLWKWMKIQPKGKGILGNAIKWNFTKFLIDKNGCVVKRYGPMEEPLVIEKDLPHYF
# In short: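 NADPH consumption followed by fluorescence at 340/450 nm, t=0 and after 15 min at room temperature. Reaction started with cumene hydroperoxide (0.5 mM final) after 30 min compound–GPX4 preincubation; final 200 nM GPX4, 100 nM GR, 1 mM GSH, 0.5 mM NADPH.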
# [2] = molecular target: Luciferin 4-monooxygenase (Photinus pyralis) (UniProt P08659); assay: Primary firefly luciferase (FLuc) qHTS assay for identification of artifact compounds. (AID 1845220); also: nearly all actives have a fitted effect of over 60% in size; also: potency is read from the fitted curve at half-maximal effect; as to activity change, negative = inhibition: series mostly up to about 54 µM
# In short: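 Compounds sat 15 min at room temperature with 10 uM luciferin and 10 uM ATP (pH 7.6 Tris acetate). Firefly luciferase (10 nM final) was then added, and luminescence was read 5 min later. Data normalized to no-enzyme and DMSO controls were Hill-fitted.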
# [3] = Primary fluorescence-based thiol-reactive (MSTI) qHTS assay for identification of artifact compounds. (AID 1845221); also: nearly all actives have a fitted effect of over 65% in size; also: potency is read from the fitted curve at half-maximal effect;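 as to activity change, negative = thiol reactive: series mostly up to about 54 µM; thiol-reactive compounds lower the probe fluorescence signal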
# In short: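 Probe: MSTI 4 uM, PBS pH 7.4, 2% DMSO. Incubation 1 h, RT, light-protected. Readout fluorescence 525/598 nm.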
# [4] = tested on: Nanoluciferase (engineered Oplophorus gracilirostris luciferase); assay: Primary Nanoluciferase (NLuc) qHTS assay for identification of artifact compounds. (AID 1845222); also: series mostly up to about 54 µM
# In short: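 Luminescence from secreted NLuc (filtered, 1:55-diluted S16 cell medium) read 5 min after Nano-Glo substrate; compounds preincubated 15 min, RT. Hill fits of inhibition normalized to DMSO and no-enzyme.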
smiles,measurement,setting,value
Cc1ccc2c(c1)C=Cc1cc(C)ccc1C2c1cn(Cc2ccc(C(=O)Nc3nn[nH]n3)o2)c(=O)[nH]c1=S,Potency,[1],inactive
same,Potency,[2],inactive
same,Potency,[3],inactive
same,Potency,[4],inactive
C/C(=C\CCC(C(=O)O)C1CCC2(C)C3=C(CCC12C)C1(C)CCC(=O)C(C)(C)C1CC3)C(=O)O (stereo not given),Potency,[1],inactive
same,Potency,[2],inactive
same,Potency,[3],inactive
same,Potency,[4],inactive
CC(C(=O)O)C1CCC2(C)C3C(=O)C=C4C(CCC(=O)C4(C)C)C3(C)CCC12C (stereo not given),Potency,[1],inactive
same,Potency,[2],inactive
same,Potency,[3],inactive
same,Potency,[4],inactive
O=C(OCc1cccc(O)c1O[C@@H]1O[C@H](CO)[C@@H](O)[C@H](O)[C@H]1O)C1(O)C(=O)C2C=CC1C1C=CC(=O)C(O)(C(=O)OCc3cccc(O)c3O[C@@H]3O[C@H](CO)[C@@H](O)[C@H](O)[C@H]3O)C21 (stereo not given in full),Potency,[1],inactive
same,outcome,[2],inactive [at 11.6 µM]
same,"activity change, negative = thiol reactive",[3],11.6% [at 11.5 µM]
same,"activity, negative = inhibition",[4],1.93% [at 11.6 µM]
COC(=O)C1=COC(OC2OC(CO)C(O)C(O)C2O)C2C1CC(OC(=O)C(O)CC(=O)O)C2C (stereo not given),Potency,[1],inactive
same,Potency,[2],inactive
same,Potency,[3],13 µM (active)
C[C@@H]1O[C@@H](O[C@H]2[C@H](OC(=O)[C@]34CCC(C)(C)C[C@H]3C3=CCC5[C@@]6(C)CC[C@H](O[C@@H]7O[C@H](CO[C@@H]8OC[C@H](O)[C@H](O)[C@H]8O)[C@@H](O)[C@H](O)[C@H]7O)C(C)(C)C6CC[C@@]5(C)[C@]3(C)C[C@H]4O)OC[C@@H](O)[C@@H]2O)[C@H](O)[C@H](O)[C@H]1O[C@@H]1OC[C@H](O)[C@H](O[C@@H]2OC[C@@H](O)[C@H](O)[C@H]2O)[C@H]1O (stereo not given in full),"activity change, negative = inhibition",[1],-4.93% [at 9.73 µM]
same,"activity change, negative = inhibition",[2],1.47% [at 11.6 µM]
same,"activity change, negative = thiol reactive",[3],146% [at 11.5 µM]
same,"activity, negative = inhibition",[4],-4.62% [at 11.6 µM]
CC12CC34C=CC(=O)C(C)(CCC(=O)O)C3C(CC1C4)O2 (stereo not given),Potency,[1],inactive
same,Potency,[2],inactive
same,Potency,[3],inactive
same,Potency,[4],inactive
COC(=O)C1=COC(O[C@@H]2O[C@H](CO)[C@@H](O)[C@H](O)[C@H]2O)/C(=C\COC(=O)c2ccc(OC3OC(CO)C(O)C(O)C3O)c(OC)c2)C1CC(=O)OCCc1ccc(O)cc1 (stereo not given in full),Potency,[1],inactive
same,outcome,[2],inactive [at 11.6 µM]
same,"activity change, negative = thiol reactive",[3],1.89% [at 11.5 µM]
same,"activity, negative = inhibition",[4],4.63% [at 11.6 µM]
CC[C@H](C)[C@@H]1NC(=O)[C@H](Cc2ccc(OC)cc2)NC(=O)CCCSC[C@@H](C(=O)N2CCC[C@H]2C(=O)N[C@@H](CC(C)C)C(=O)NCC(N)=O)NC(=O)[C@H](CC(N)=O)NC(=O)[C@H](CCC(N)=O)NC1=O (Y(Me)IQNCPLG-NH2; linker N-5 via X6),Potency,[1],inactive
same,Potency,[2],inactive
same,Potency,[3],inactive
C/C=C/C=C/C(CC(=O)O)Nc1ccc(C=O)cc1 (stereo not given),Potency,[1],inactive
same,Potency,[2],23.9 µM (active)
same,Potency,[3],4.74 µM (active)
COC(=O)c1cc(CN2CCN(C(=N)N)CC2)cc(C(=O)N2CCN(C(=O)c3ccc(C(=N)N)cc3)CC2)c1,Potency,[1],inactive
same,Potency,[2],inactive
same,Potency,[3],inactive
same,Potency,[4],inactive
O=C(/C=C/c1c(C(=O)O)[nH]c2cc(Cl)cc(Cl)c12)Nc1ccccc1,Potency,[1],inactive
same,Potency,[2],inactive
same,Potency,[3],inactive
C/C=C/C1=CC2=CC(=O)C(C)(O)C(OC(=O)c3c(C)cc(O)cc3O)C2CO1 (stereo not given),Potency,[1],inactive
same,Potency,[2],inactive
same,Potency,[3],inactive
same,Potency,[4],inactive
OC[C@H]1O[C@@H](Oc2ccc(O)c3cccc(O)c23)[C@H](O)[C@@H](O)[C@@H]1O,Potency,[1],inactive
same,Potency,[2],inactive
same,Potency,[3],0.927 µM (active)
CC1=CC[C@]2(C(=O)O[C@@H]3O[C@H](CO[C@@H]4O[C@H](CO)[C@@H](O[C@@H]5O[C@@H](C)[C@H](O)[C@@H](O)[C@H]5O)[C@H](O)[C@H]4O)[C@@H](O)[C@H](O)[C@H]3O)CC[C@]3(C)C(CCC4[C@@]5(C)C[C@@H](O)[C@H](O)[C@@](C)(CO)C5CC[C@]43C)C2C1C (stereo not given in full),Potency,[1],inactive
same,"activity change, negative = inhibition",[2],0.527% [at 11.6 µM]
same,"activity change, negative = thiol reactive",[3],137% [at 11.5 µM]
same,"activity, negative = inhibition",[4],3.97% [at 11.6 µM]
O=C(O)c1cc(O)c2cccc(O)c2c1O[C@@H]1O[C@H](CO)[C@@H](O)[C@H](O)[C@H]1O,Potency,[1],inactive
same,Potency,[2],inactive
same,Potency,[3],2.07 µM (active)
CC(=O)N(CC(C)C(=O)O)c1c(I)cc(I)c(N)c1I (stereo not given),Potency,[1],inactive
CC1(C)NC2N(C1=O)c1ccccc1C2(O)CC(C(=O)O)n1cnc2ccccc2c1=O (stereo not given),Potency,[1],inactive
same,Potency,[2],inactive
same,Potency,[3],inactive
same,Potency,[4],inactive
CC1CCC2C(C)(C)C(O)CCC2(C)C12Cc1c(O)cc3c(c1O2)CN(C(CCC(N)=O)C(=O)O)C3=O (stereo not given),Potency,[1],inactive
same,Potency,[2],inactive
same,Potency,[3],inactive
CO[C@H]1C=C2C(CC[C@H](O[C@@H]3O[C@H](CO)[C@@H](O)[C@@H](O)[C@H]3O)C2(C)C)[C@]2(C)CC[C@]3(C)C([C@H](C)C(O)C(C=C(C)C)O[C@@H]4O[C@H](CO)[C@@H](O)[C@@H](O)[C@H]4O)CC[C@@]3(C)C12 (stereo not given in full),Potency,[1],inactive
same,"activity change, negative = inhibition",[2],1.78% [at 11.6 µM]
same,"activity change, negative = thiol reactive",[3],133% [at 11.5 µM]
same,"activity, negative = inhibition",[4],4.54% [at 11.6 µM]
